Common to all, as to experiment: NCI-60 one-dose screen, 48 h (100 = growth as untreated, 0 = no growth, -100 = all killed)
Holding throughout (conditions): 10 µM unless noted

For assay [1], the system named is HCT-15 colon.
Assay [2] deals with HT29 colon.
Assay [3] has as its system SNB-75 CNS.
In assay [4] the test system is SNB-19 CNS.
Assay [5] relates to U251 CNS.
Assay [6] deals with PC-3 prostate.
For assay [7], the system named is SK-MEL-5 melanoma.
In assay [8] the test system is UACC-62 melanoma.
The test system of assay [9] is LOX IMVI melanoma.
The test system of assay [10] is SK-MEL-28 melanoma.
Assay [11] deals with SK-MEL-2 melanoma.
The subject of assay [12] is SN12C renal.
Assay [13] relates to UO-31 renal.
Assay [14] has as its system TK-10 renal.
Assay [15] concerns ACHN renal.
Assay [16] concerns CAKI-1 renal.
In assay [17] the test system is A498 renal.
Assay [18] deals with CCRF-CEM leukemia.
Assay [19] concerns EKVX NSCLC.
For assay [20], the system named is MOLT-4 leukemia.

The panel holds about 83,000 compounds, 20% with a hit somewhere; the sample as a whole holds those more often.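 Results are percent growth after 48 hours of single-concentration exposure. 100 means growth as in untreated cells, lower positive values show inhibition; negative values down to -100 show cell death.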 Values without a mark were called inactive. Calls of active or inactive are those of the source. The calls were made as follows: active = growth percent below 10; inactive = the rest.

Turning to `C1=C(Cc2ccccc2)n2cnc3ncnc(c32)S1`, the growth was 71.8% in assay [1]; 55.7% in assay [2]; 45.8% in [3]; 94.1% in assay [4]; 78.8% in assay [5]; 78.2% in [6]. Also, the growth in assay [7] was 86.1%; in assay [8] it was 54.5%; in [9], 9.31% (active); in assay [10], 103%; in assay [11], 75%; in assay [12], 86.4%. The growth in assay [13] is 48.3%; in assay [14], 28.6%; in [15], 87.2%; in assay [16], 39.6%; in assay [17], 99.6%; in assay [18], 58.9%.

Turning to `COc1cc(/C=C/C(=O)CC(=O)/C=C/c2ccc(OC(=O)C3C4CC5CC(C4)CC3C5)c(OC)c2)ccc1OC(=O)C1C2CC3CC(C2)CC1C3` (stereo not drawn), the growth in assay [1] is 135%; in assay [2], 105%; in assay [3], 107%; in [4] it was 106%; in assay [5] it was 111%; in [6], 82.8%. Besides, the growth is 110% in assay [7]; 114% in assay [8]; 108% in [9]; 131% in assay [10]; 93.1% in assay [11]; 109% in assay [19]. Further, the growth in [12] was 108%; in [14], 96.9%; in assay [15], 144%; in assay [16] it was 99.6%; in [17] it was 109%; in assay [18] it was 89.8%. For the same molecule, the growth in [20] was 103%.

Regarding `CCOc1cc(/C=C/C(=O)C(C(=O)/C=C/c2ccc(OC(=O)CNc3nc4ccccc4[nH]3)c(OCC)c2)C(=O)CNc2nc3ccccc3[nH]2)ccc1OC(=O)CNc1nc2ccccc2[nH]1`, the growth in [1] is -41% (active); in [2], -100% (active); in assay [3], -18.1% (active); in [4] it was 25.1%; in assay [5] it was -61.5% (active); in [6], 3.12% (active). Also, the growth in assay [7] was -86.6% (active); in assay [8], -61.4% (active); in assay [9], -98.5% (active); in [10] it was -29.6% (active); in [11], 13.2%; in assay [19], -3.49% (active). The growth in assay [12] is -22.9% (active); in assay [14], 31.8%; in [15], -45.6% (active); in assay [16], -12.2% (active); in [17], -9.48% (active); in assay [20], -27.5% (active).

For the molecule `Cn1cc(NC(=O)Nc2cc(C(=O)O)n(C)c2)cc1C(=O)O`, the growth is 113% in assay [1]; 107% in assay [2]; 103% in assay [3]; 118% in assay [4]; 100% in assay [5]; -76.4% (active) in [6]. In addition, the growth in [7] was 93.6%; in [8], 90%; in [9], 98.1%; in [10] it was 121%; in [11], 97.8%; in assay [19] it was 114%. Besides, the growth in [12] was 89.6%; in [14] it was 107%; in assay [15], 104%; in assay [16] it was 99.3%; in assay [17], 109%; in assay [18] it was 103%. In assay [20], the growth was 85.9%.

Take `O=C(CSc1ncc(-c2ccccc2)n1-c1ccccc1)Nc1ccc(-c2nc3ccccc3s2)cc1`: the growth in [1] is 69%; in [2], 38.1%; in [3], 103%; in [4] it was 90.4%; in assay [5] it was 24.7%; in assay [6] it was 80%. For the same molecule, the growth in [7] was 75.7%; in assay [8] it was 87.3%; in assay [9] it was 63.5%; in [10], 80%; in assay [11], 80.6%; in [19], 103%. Further, the growth is 98.4% in assay [13]; 44.2% in assay [14]; 102% in assay [15]; 87.4% in assay [16]; 107% in [17]; 83.8% in assay [18]. For the same molecule, in assay [20], the growth is 66.6%.

In the case of `N#Cc1ccccc1C#Cc1ccccc1C#Cc1ccc(OCCCCCCOc2ccc(C#Cc3ccccc3C#Cc3ccccc3C#N)cc2)cc1`, the growth in assay [1] is 123%; in [2] it was 111%; in assay [3], 106%; in assay [4], 108%; in assay [5], 106%; in [6] it was 99.5%. Moreover, the growth is 73.8% in [7]; 83.3% in [8]; 98.4% in assay [9]; 113% in assay [10]; 98.3% in assay [11]; 111% in assay [19]. For the same molecule, the growth in assay [12] is 104%; in assay [14], 147%; in [15], 109%; in assay [16], 116%; in assay [17], 113%; in [18], 3.16% (active). The growth in assay [20] was 103%.

With `C(#Cc1ccccc1C#Cc1ccccn1)c1ccc(OCCCCCCOc2ccc(C#Cc3ccccc3C#Cc3ccccn3)cc2)cc1`, the growth is 41.2% in [1]; 93% in assay [2]; 92.6% in assay [3]; 72.5% in assay [4]; 50.3% in assay [5]; 39.6% in [6]. Also, the growth in [7] was 20.6%; in assay [8] it was 23.9%; in assay [9], 14.7%; in [10] it was 81.8%; in assay [11] it was 64.2%; in [19], 42.5%. Besides, the growth in [12] is 67.8%; in assay [14], 76.2%; in [15] it was 44.2%; in assay [16], 57.9%; in [17] it was 57.5%; in assay [20], 21.6%.

As to `Cc1ccc2nc3c(n2c1)C(=O)C(=O)c1ccccc1-3`, the growth was -70.1% (active) in assay [1]; -39.1% (active) in assay [2]; -70.2% (active) in assay [3]; -77.7% (active) in assay [4]; -86% (active) in [5]; -24.5% (active) in [6]. For the same molecule, the growth in assay [7] is -95.9% (active); in assay [8], -89% (active); in assay [9] it was -72% (active); in [10], -86.4% (active); in assay [11], -55.6% (active); in assay [19], -89.6% (active). In addition, the growth in assay [12] was -71.7% (active); in assay [14], -62.4% (active); in [15], -77.1% (active); in [17] it was -96.4% (active); in [18] it was -12.8% (active); in [20] it was -70.8% (active).

The record behind these values is PubChem BioAssay (NCI).
